Rows were chosen to be rich in hits. Some 4.3% of all compounds tested hit in one or more screens of this group.
SMARCA2 act – SMARCA2 (BRM) function activators, primary screen, cell-based, luminescence, high throughput. AID 652017, 2013. hit rate 1% among 370,000. activation, % at 9.1 µM. MG213 cells, MMTV-luciferase reporter, dexamethasone, overnight; in the data active = activation above about 7.8%;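 note: 0% = vehicle wells and 100% = reference activator wells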
MITF act – activators of MITF-driven TRPM1 promoter reporter, primary screen, cell-based, SK-MEL-5, luciferase, single point; hit rate 0.75% among 300,000; activation, % at 12.5 µM; SK-MEL-5 TRPM1-promoter luciferase, 24 h; % of positive control, neutral wells = 0;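 active = mean activation of at least 80% with every replicate also reaching 80%; inconclusive = mean reaches 80% but some replicate falls short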;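 note: 0% = neutral control wells and 100% = parthenolide positive control wells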
HSF1 inhib – HSF1 inhibitors in luciferase reporter cells, primary screen, cell-based, NIH3T3, luminescence; NIH3T3-HGL HSE-luciferase, MG132-induced, luminescence 8 h; hits give low values; activity change, negative = inhibition, % at 7.5 µM (by protocol); hit rate 0.77% among 300,000; AID 2098, 2009;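 active = more than half of replicate wells show activity change below -50%, luminescence cut by over half; inconclusive = some wells, but at most half, below -50%; inactive = no replicate well below -50%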;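 note: luciferase reports HSF-1 transcriptional activity via heat shock element; 0% = median of DMSO wells and -100% = zero luminescence signal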
esBAF inh – Bmi1 luciferase reporter increase in mESCs, primary screen, esBAF inhibitor project, mouse ES cells, Bmi1 luciferase knock-in, single point; 24 h; 100% = twice the neutral-well signal; reporter increase, % at 12.5 µM; hit rate 2% among 350,000; AID 602393, 2012; in the data active = activation above about 40%; inconclusive = no clear call, values can overlap the other calls;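 note: 0% = median of the plate's neutral control wells and 100% = double that signal; a rise in the Bmi1 reporter signal indicates esBAF inhibition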
Wnt act – Wnt/beta-catenin pathway activators, primary screen, cell-based, plate reader, single point. Wnt/beta-catenin reporter cell assay, activator. activation, % at 9.35 µM. hit rate 1.2% among 300,000; in the data active = activation above about 30%, passing the limit was not always enough; inconclusive = no clear call, values can overlap the other calls;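 note: 0% = neutral control wells and 100% = positive control wells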
HSF-1 act – HSF-1 activators, primary screen, NIH3T3-HGL cells, MG132 stress, luminescence, single point; activation, % at 9 µM; hit rate 1.7% among 300,000; NIH3T3-HGL HSF-1 luciferase reporter, 8 h; 100% = twice DMSO control signal;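 active = mean replicate activation of at least 50% with a set share of replicates each reaching 50%; inconclusive = only one of those two conditions met; inactive = mean below 50% and too few replicates reaching it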;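 note: 0% = median of the neutral control wells and 100% = twice that signal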
* marks the source's active call; other numbers are inactive results; ? = inconclusive; . = no result shown.

SMILES	SMARCA2 act	MITF act	HSF1 inhib	esBAF inh	Wnt act	HSF-1 act
COc1ccc(Nc2nc(N)nc(CSc3nc(C)cc(C)n3)n2)cc1	3	8	-89*	.	-3	-92
CCOC(=O)c1sc(NC(=O)Nc2ccccc2)cc1C	-3	105*	28	.	?	82*
CC(=O)N(/N=C1\Sc2ccccc2C1=O)c1ccc(C)cc1C	-5	-46	-86*	.	.	-89
C[C@@H]1CN([C@@H](C)CO)C(=O)Cc2cc(NC(=O)NC3CCCCC3)ccc2O[C@H]1CN(C)CC1CCCCC1	.	.	.	6	.	.
CCC(=O)Nc1cccc(-c2nc3ccc(C)cc3o2)c1	0	.	14	40	38*	32
COc1cc(OC)c(OC)cc1/C=N/Nc1nc2ccccc2[nH]1	-3	.	246	.	13	267*
Fc1ccc(Nc2ccnc(Nc3ccc(F)cc3)n2)cc1	-1	71	32	.	24	72*
C[C@@H]1CCCCO[C@@H](CN(C)Cc2ccc(C(F)(F)F)cc2)[C@H](C)CN([C@H](C)CO)C(=O)c2cc(NC(=O)Nc3ccc(F)cc3)ccc2O1	.	.	.	-8	.	.
COCCNC(=O)C[C@H]1C[C@H]2c3cc(NC(=O)CN(C)C)ccc3O[C@H]2[C@H](CO)O1	.	.	.	-3	.	.
COc1ccc(C(=O)N2CCN(c3ccc(F)cc3)CC2)cc1S(=O)(=O)NC1CC1	4	41	.	50*	25	.
Cc1ccccc1NC(=O)OCc1ccccc1	-1	.	13	53*	7	31
NNC(=O)c1cn2ccccc2n1	0	-3	1	30	.	13
CCOCc1c(C(=O)OCC(=O)Nc2ccccc2C(N)=O)oc2ccccc12	-2	-4	.	-3	39*	.
C[C@H]1CN([C@@H](C)CO)C(=O)c2cccc(NC(=O)Nc3ccc(F)cc3)c2O[C@H]1CN(C)C(=O)NC1CCCCC1	.	.	.	2	.	.
COc1ccc(-c2nnc(Nc3nc4c(OC)cccc4s3)o2)c(OC)c1	8	-17	46	23	16	60*
Cc1noc(C)c1NC(=O)Nc1ccc2c(c1)C(=O)N([C@H](C)CO)C[C@@H](C)[C@@H](CN(C)C(=O)NC1CCCCC1)OCCCC[C@@H](C)O2	.	.	.	-4	.	.
Cc1cc(/C=C(\C#N)C(=O)Nc2ccccc2)c(C)n1-c1ccc2c(c1)OCO2	-3	13	14	13	-1	35
O=C(Nc1ccc(-c2nc3ncccc3o2)cc1)c1ccc([N+](=O)[O-])o1	0	-77	104	-56	0	151*
COc1cccc(C#Cc2ccc3c(c2)O[C@@H](CN(C)C(=O)c2ccccn2)[C@H](C)CN([C@H](C)CO)S3(=O)=O)c1	.	.	.	1	.	.
O=C(N/N=C/CCc1ccccc1)c1ccccc1	-1	-4	32	12	.	76*
CCCCn1c(SCC(=O)Nc2cc(C)on2)nc2cc(S(N)(=O)=O)ccc21	1	8	.	4	-1	.
CC(C)Sc1nnc(Nc2ccccc2)s1	5	77	12	43*	-3	27
C=CCn1c(-c2ccc(OC)c(OC)c2)n[nH]c1=S	-9	3	-5	.	5	1
O=C(CCCCl)Nc1nc(-c2ccc3c(c2)OCCO3)cs1	6	88*	23	39	16	42
CCOc1nc(-c2ccc(C)cc2)ccc1-c1noc(COC)n1	-2	.	6	6	.	-7
SMILES	SMARCA2 act	MITF act	HSF1 inhib	esBAF inh	Wnt act	HSF-1 act
CCCC(=O)Nc1ccc2oc(-c3cccnc3)nc2c1	1	51	11	.	37*	13
O=C(CSc1nnc(C2CC2)n1C1CC1)c1ccc(Br)s1	2	71	.	56*	33*	.
COc1ccc(C#Cc2ccc3c(c2)O[C@@H](CN(C)C(C)=O)[C@H](C)CN([C@@H](C)CO)S3(=O)=O)cc1	.	.	.	1	.	.
O=C(NC1CC1)c1ccc(-c2cnc3cccnn23)cc1	2	.	.	25	35*	.
O=C(Nc1sc2c(c1C(=O)O)CCCCC2)c1ccco1	2	.	-7	11	.	22
CCOc1ccc(-c2nnc(SCc3nc4ccccc4[nH]3)n2N)cc1	1	-1	46	13	1	63*
Cc1ccc2nc(-c3ccc(NC(=O)CSc4nccc(=O)[nH]4)cc3)sc2c1	2	39	-7	.	.	2
Cc1ccc(OCC(=O)Nc2ccc3c(c2)OC(F)(F)O3)c([N+](=O)[O-])n1	4	-6	-4	-1	.	-12
COCCNC(=O)C[C@@H]1CC[C@@H]2[C@@H](COc3ccc(NC(=O)Nc4ccccc4)cc3C(=O)N2C)O1	.	.	.	3	.	.
O=C(O)c1cccc(-c2csc(C(O)c3ccccc3)n2)c1 (stereo not given)	-4	.	.	43*	35*	.
c1csc(-c2noc(COc3ccc4c(c3)CCCC4)n2)c1	5	140*	-6	40	36*	1
C[C@@H](NC(=O)C[C@H]1CC[C@H](NC(=O)c2cccnc2)[C@H](CO)O1)c1ccccc1	.	.	.	3	.	.
CC(=O)Nc1ccc(/C=C/c2nc(-c3ccccc3O)n[nH]2)cc1	2	58	26	73*	18	47
C[C@@H]1CN([C@@H](C)CO)S(=O)(=O)c2ccc(C#CC3CC3)cc2O[C@H]1CN(C)C	.	.	.	2	.	.
CC1CN(C(=O)c2cc(S(=O)(=O)N(C)c3ccc(F)cc3)ccc2Cl)CC(C)O1 (stereo not given)	0	-1	-71*	-9	-2	-76
CC(=O)Nc1c(-c2ccc3ccccc3c2)nc2ccccn12	7	82*	10	57*	23	9
CC1CCc2nc(NC(=O)C3COc4ccccc4O3)sc2C1 (stereo not given)	-9	-26	-71*	-60	-9	-75
COc1ccc(COc2ccc3ccc(=O)oc3c2)cc1	1	118*	26	56*	26	42
O=C1C(=Cc2cccc(Cl)c2)Cc2ccccc21	-4	.	.	.	1	.
CCOC(=O)c1cccc(NC(=O)Cn2c(CC(=O)NC)nc3ccccc32)c1	-3	-3	85	.	-7	101*
Cn1cnc(S(=O)(=O)N2CC[C@@H]3[C@H]2c2cc(C#Cc4ccccc4)ccc2N[C@@H]3CO)c1	.	.	.	-2	.	.
COc1ccc(C(=O)NC(=C(Cl)Cl)S(=O)(=O)c2ccc(C)cc2)cc1	-1	4	13	.	3	10
C[C@H](CO)N1C[C@H](C)[C@H](CN(C)C(=O)CC2CC2)Oc2cc(-c3cncnc3)ccc2S1(=O)=O	.	.	.	-2	.	.

Assay outcomes as filed in PubChem.
